MEP2-GFP yeast: modulators of MEP2-GFP levels in yeast, primary screen, S. cerevisiae, multiplex flow cytometry, MLPCN library; S. cerevisiae MEP2-GFP strain, 3 h; 100% = DMSO control level; GFP response vs DMSO, % at 10 µM; 330,000 tested, 0.51% active; AID 2016, 2009;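 active = GFP response versus DMSO above a set limit, roughly screen mean plus 3 SD, cut at about 180% in these data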;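 note: median GFP fluorescence of the barcode-gated MEP2-GFP cells per well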
LAP4 TOR yeast: modulators of LAP4-GFP expression in yeast, primary screen, S. cerevisiae, multiplex flow cytometry, MLPCN library; 3 h; median GFP as percent of DMSO wells; GFP response vs DMSO, % at 10 µM; 320,000 tested, 0.34% active; AID 2023, 2009;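 active = GFP response vs DMSO above a set limit, about the screen mean plus 3 SD, cut at about 150% in these data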
AGP1-GFP MLPCN: modulators of AGP1-GFP expression in yeast TOR pathway, primary screen, cell-based, multiplex flow cytometry, S. cerevisiae, MLPCN library; GFP response vs DMSO, % at 10 µM; 3 h; GFP as percent of DMSO wells; AID 2066, 2009; 320,000 tested, 0.02% active;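 active = GFP response relative to DMSO above a set limit, near screen average plus 3 SD, cut at about 150% in these data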;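 note: median GFP channel fluorescence of the gated AGP1 strain per well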
RPL19A TOR yeast: RPL19A-GFP expression modulators in yeast, primary screen, cell-based, S. cerevisiae, multiplex flow cytometry, MLPCN | S. cerevisiae RPL19A-GFP strain, 3 h; active compounds read low | AID 2025, 2009 | percent response vs DMSO, % at 10 µM | 330,000 tested, 0.3% active;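 active = percent response vs DMSO below 50%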;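 note: median channel GFP fluorescence of the barcoded RPL19A-GFP strain; ratio of sample median GFP to plate DMSO average so 100% = DMSO; lower means less RPL19A-GFP as with rapamycin TOR inhibition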
CIT2 TOR yeast: modulators of CIT2-GFP expression in yeast, primary screen, S. cerevisiae, GFP fusion, multiplex flow cytometry, MLPCN library; S. cerevisiae CIT2-GFP strain, 3 h; 100 means same as DMSO wells; 320,000 tested, 0.065% active; GFP response vs DMSO, % at 10 µM;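 active = GFP response relative to DMSO above a set limit, near the screen mean plus 3 SD, cut at about 150% in these data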;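 note: ratio of well median GFP fluorescence to mean of DMSO wells on the plate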
LAP4-GFP pick2: LAP4-GFP expression modulators in yeast, confirmation, cell-based, second cherry pick, flow cytometry. 590 tested, 20% active. AID 2621, 2010. shares compounds with LAP4 TOR yeast. S. cerevisiae LAP4-GFP strain, 3 h. GFP response vs DMSO, % at 10 µM;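 active = GFP signal as percent of the solvent control above about 150%, meaning raised reporter expression, limit read from the data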;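 note: ratio of well median GFP fluorescence to plate DMSO mean so 100% = DMSO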
MEP2 cherry2: modulators of MEP2-GFP levels in yeast, confirmation, S. cerevisiae, flow cytometry GFP, second cherry picks; shares compounds with LAP4 TOR yeast; AID 2622, 2010; GFP response vs DMSO, % at 10 µM; S. cerevisiae MEP2-GFP strain, 3 h; 590 tested, 10% active;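 active = GFP signal above 150% of the solvent control wells, that is a rise of more than half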;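 note: median channel GFP fluorescence of all gated yeast cells per well; ratio of median GFP to plate DMSO average so 100% = DMSO level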
RPL19A-GFP pick2: RPL19A-GFP modulators in TOR pathway yeast, confirmation, cell-based, S. cerevisiae, flow cytometry, second cherry pick; AID 2623, 2010; S. cerevisiae RPL19A-GFP strain, 3 h; active compounds read low; 100% means same as DMSO wells; shares compounds with LAP4 TOR yeast; GFP response vs DMSO, % at 10 µM; 590 tested, 3% active;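 active = under 65% GFP response relative to DMSO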;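 note: median GFP channel fluorescence per well over the all cells gate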
CIT2-GFP pick2: modulators of CIT2-GFP expression in yeast, confirmation, flow cytometry, second cherry pick, single plex; shares compounds with LAP4 TOR yeast; AID 2624, 2010; 590 tested, 8% active; GFP response vs DMSO, % at 10 µM; S. cerevisiae CIT2-GFP strain, 3 h; DMSO control wells read 100%;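 active = GFP response vs DMSO above about 150%, limit read from the data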;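 note: median green fluorescence per well over all gated yeast cells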
AGP1 GFP CP2: AGP1-GFP expression modulators, hit retest, confirmation, cell-based, flow cytometry, S. cerevisiae, cherry pick set 2 | shares compounds with LAP4 TOR yeast | S. cerevisiae AGP1-GFP strain, 3 h | percent response vs DMSO, % at 10 µM | 590 tested, under 10 active;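 active = over 150 percent of DMSO response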;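 note: median GFP channel fluorescence over all cells without mother daughter split; sample median GFP divided by mean DMSO control so 100% equals DMSO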
Yeast autofluor: compound autofluorescence in yeast s288c, dose response, artefact control for yeast TOR pathway GFP screen, s288c strain. shares compounds with LAP4 TOR yeast. S. cerevisiae s288c, 520 nm autofluorescence, flow cytometry, 3 h; active compounds read high; zero means same as solvent-only cells. fluorescence change (kMESF span) at 33 µM. 610 tested, under 10 active. AID 2757, 2010;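 active = fluorescence span over the dose series, or activity score, above about 33, limit read from the data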
The depositor's hits bear a star; x = not tested or not shown. Hits are enriched below; roughly 0.93% of the tested compounds scored in any of these assays.

SMILES	MEP2-GFP yeast	LAP4 TOR yeast	AGP1-GFP MLPCN	RPL19A TOR yeast	CIT2 TOR yeast	LAP4-GFP pick2	MEP2 cherry2	RPL19A-GFP pick2	CIT2-GFP pick2	AGP1 GFP CP2	Yeast autofluor
O=C(CN1C(=O)c2ccccc2S1(=O)=O)NCc1ccccc1Cl	299*	81	22	95	69	97	94	99	114	96	x
CC[C@]1(c2ccccc2OC)ON(c2ccccc2C(F)(F)F)C1=O	100	118	81	93	85	150	120	103	118	110	0
CCN(CC)C(=S)SSC(=S)N(CC)CC	110	187*	76	89	68	181*	131	93	110	99	0.4
O=[N+]([O-])c1ccc(O)c(/C=N/Nc2ccccn2)c1	122	237*	92	66	133	284*	180*	90	131	97	2.3
COc1ccc(C2=CC(=O)N(Nc3ccccc3)C2=O)cc1	92	232*	100	77	70	x	x	x	x	x	1.6
CS(=O)(=O)N1N=C(c2ccccc2)CC1c1ccc2c(c1)OCO2 (stereo not drawn)	305*	243*	125	126	243*	x	x	x	x	x	83*
CCc1ccc(C(=O)NNC(=O)c2c(CC)noc2C)cc1	97	96	100	95	87	x	x	x	x	x	x
CCOc1ccc(Nc2nc(N)c([N+](=O)[O-])c(NCc3ccccc3)n2)cc1	104	110	110	100	97	x	x	x	x	x	x
CC(=O)Nc1cccc(C(=O)OCC(=O)NNC(=O)c2cccs2)c1	105	105	107	101	99	x	x	x	x	x	x
Nc1nc2ncc(CNc3ccc(C(=O)N[C@@H](CCC(=O)O)C(=O)O)cc3)nc2c(=O)[nH]1	108	101	103	101	108	102	103	100	97	101	0.1
O=C(CN(C(=O)c1csnn1)c1cccc2c1CCCC2)NCc1ccccc1	109	102	101	103	99	x	x	x	x	x	x
O=C1c2cccc3c([N+](=O)[O-])ccc(c23)C(=O)N1c1ccccn1	301*	193*	83	115	191*	193*	324*	122	196*	114	13
N/C(Cc1ccc(Cl)cc1)=N\OC(=O)c1ccccc1	106	192*	62	82	111	218*	166*	90	225*	77	1.7
O=C(Nc1ccc(OC(=O)c2cccnc2)cc1)c1cccnc1	103	103	96	98	93	x	x	x	x	x	x
COc1ccc(N2CCN(C(=O)NC(=O)c3ccc(Cl)cc3)CC2)cc1	111	107	108	98	116	x	x	x	x	x	x
COCCN1C(=O)/C(=C/c2ccc(N3CCCC3)cc2C)SC1=S	186*	129	106	120	190*	x	x	x	x	x	1.9
CCN(CC)c1ccc(/C=C2/C(=O)c3ccc(C(=O)O)cc3C2=O)cc1	365*	298*	124	134	231*	285*	377*	119	250*	110	21
Cc1cc(NC(=O)CSc2nnc(-c3ccncc3)n2-c2ccc(F)cc2)no1	135	98	75	63	91	100	103	100	97	97	x
COc1cc(/C=N/NC(=O)c2ccoc2C)ccc1O	116	77	35	102	103	x	x	x	x	x	x
N#Cc1c(C(F)(F)F)cc(-c2cccs2)nc1SCC(=O)O	95	102	102	113	104	x	x	x	x	x	x
CC(CCN1CCN=C1Nc1ccccc1)c1ccccc1 (stereo not drawn)	98	123	84	100	95	x	x	x	x	x	x
CCc1nc2ccccc2c(=O)n1NC(=O)c1c(O)c2ccccc2n(CC)c1=O	124	87	40	54	103	125	224*	42*	168*	44	1.4
COc1ccc(OCCOC(=O)c2ccc(F)c(S(=O)(=O)N3CCOCC3)c2)cc1	99	103	94	94	87	x	x	x	x	x	x
Cc1cccc(CN2CCC(Oc3ccc(C(=O)N4CCCCC4)cc3)CC2)c1	109	111	99	106	94	x	x	x	x	x	x
O=C(/C=C/c1ccc(Br)cc1)NC(=S)NNC(=O)c1ccco1	110	146	85	100	138	133	133	100	114	82	1.1
SMILES	MEP2-GFP yeast	LAP4 TOR yeast	AGP1-GFP MLPCN	RPL19A TOR yeast	CIT2 TOR yeast	LAP4-GFP pick2	MEP2 cherry2	RPL19A-GFP pick2	CIT2-GFP pick2	AGP1 GFP CP2	Yeast autofluor
CC1=CC(=O)C(C(C)C)=C/C1=N/OS(=O)(=O)c1ccccc1	77	216*	98	73	75	x	x	x	x	x	2.8
Cn1cnc2c1c(=O)n(Cc1ccc(Cl)cc1Cl)c(=O)n2C	104	83	91	99	99	x	x	x	x	x	x
O=C(O)c1ccc(Cl)c(S(=O)(=O)Nc2ccccc2C(=O)Nc2ccc(Cl)cc2)c1	110	88	101	98	94	x	x	x	x	x	x
Nc1ccc(O)c2c1C(=O)c1ccccc1C2=O	147	146	92	97	110	x	x	x	x	x	x
CCc1sc(C(=O)NNC(=O)c2cncc(Br)c2)cc1C	113	112	102	103	102	x	x	x	x	x	x
N#Cc1cnc(NCc2ccc(Cl)cc2Cl)nc1	110	108	107	107	111	x	x	x	x	x	x
O=C1C2C3C=CC(CO)(O3)C2C(=O)N1c1ccc(-c2ccccc2)cc1 (stereo not drawn)	84	263*	77	73	61	x	x	x	x	x	0.71
Cc1ccc(OCC(=O)OCC(=O)NC2CCCC2)cc1C	97	98	96	96	96	x	x	x	x	x	x

Assay outcomes: PubChem BioAssay, NMMLSC
